PubChem BioAssay (NCATS)

The compounds below were run against Glucocorticoid receptor (Homo sapiens) (UniProt P04150) (assay: GR-GFP Redistribution (AID 450)). Conditions: U2OS GR-GFP nuclear translocation, laser cytometry, 2 h; series mostly up to 20.6 µM;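 active = compounds whose dose series gives a full or clear partial fitted curve of increased nuclear translocation; inconclusive = weak partial curve or effect only at the top dose; inactive = no dose-dependent translocation response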.
Potency is read from the fitted curve at half-maximal effect.

Chain of Glucocorticoid receptor (Homo sapiens) (P04150 whole entry, looked up): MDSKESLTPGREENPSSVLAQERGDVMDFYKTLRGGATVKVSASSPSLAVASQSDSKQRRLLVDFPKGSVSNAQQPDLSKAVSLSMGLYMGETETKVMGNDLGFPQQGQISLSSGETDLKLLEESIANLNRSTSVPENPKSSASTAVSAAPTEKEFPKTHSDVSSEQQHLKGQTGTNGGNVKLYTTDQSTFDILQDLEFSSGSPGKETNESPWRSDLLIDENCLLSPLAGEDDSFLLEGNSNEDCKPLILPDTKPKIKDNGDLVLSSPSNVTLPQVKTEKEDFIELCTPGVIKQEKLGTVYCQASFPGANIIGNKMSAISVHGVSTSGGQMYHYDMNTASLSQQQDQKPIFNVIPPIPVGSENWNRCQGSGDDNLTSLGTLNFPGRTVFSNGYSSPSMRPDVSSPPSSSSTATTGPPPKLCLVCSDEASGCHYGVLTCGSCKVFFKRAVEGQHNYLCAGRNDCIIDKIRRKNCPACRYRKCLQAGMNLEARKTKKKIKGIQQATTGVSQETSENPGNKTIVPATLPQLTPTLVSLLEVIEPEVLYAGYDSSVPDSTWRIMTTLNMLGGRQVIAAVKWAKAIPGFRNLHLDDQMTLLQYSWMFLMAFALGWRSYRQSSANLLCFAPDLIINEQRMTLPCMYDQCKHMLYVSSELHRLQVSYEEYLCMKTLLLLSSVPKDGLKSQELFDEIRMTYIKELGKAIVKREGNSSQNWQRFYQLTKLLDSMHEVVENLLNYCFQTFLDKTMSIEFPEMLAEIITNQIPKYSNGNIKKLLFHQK

Potency, inactive:
Cc1nn(CC(N)=O)c(=O)c2ccccc12 > 20.6 µM
COc1ccc(OC)c(C2C(C#N)=C(N)Oc3cc(C)[nH]c(=O)c32)c1 (stereo not given) > 20.6 µM
Cc1ccc2[nH]c(CCN(C)C)c(CC#N)c2c1 > 20.6 µM
COc1cc(C2CC(C(F)(F)F)n3ncc(C(=O)O)c3N2)cc(OC)c1OC (stereo not given) > 20.6 µM
CC(=N\O)/C(CN(C)C)=N/O > 20.6 µM
Cc1cc(=O)oc2cc(OCCSCCN3CCOCC3)ccc12 > 20.6 µM
CCCOc1cccc(C2C(C(=O)c3ccc(C)o3)=C(O)C(=O)N2CCCN(C)C)c1 (stereo not given) > 20.6 µM
CSC(=Nc1ccccc1)C1=C(O)COC1=O > 20.6 µM
Cn1c(NCc2cccnc2)nc2c1c(=O)n(Cc1ccccc1F)c(=O)n2C > 20.6 µM
CCCOc1cccc(C2/C(=C(/O)c3ccccc3)C(=O)C(=O)N2CCN(C)C)c1 (stereo not given) > 20.6 µM
COc1ccccc1N(O)C1CC(=O)N(c2ccc(Br)cc2)C1=O (stereo not given) > 20.6 µM
N/C(CCN1CCOCC1)=N/O > 20.6 µM
O=C1C(=O)N(CCCn2ccnc2)C(c2ccccn2)/C1=C(/O)c1ccccc1 (stereo not given) > 20.6 µM
C=CCn1c(SCC(=O)c2ccccc2)nnc1-c1ccc2c(c1)OCO2 > 20.6 µM
Cc1ccc(S(=O)(=O)NC(=O)NCc2ccc3c(c2)OCO3)cc1 > 20.6 µM
CSc1nc(N)nc(SCC(=O)CC(=O)OC(C)C)c1C#N > 20.6 µM
CN(C)C(CN1C(=O)C2CC=CCC2C1=O)c1cn(C)c2ccccc12 (stereo not given) > 20.6 µM
COC(=O)CN1C2(C#N)CCCCC2CC2CCCCC21C#N (stereo not given) > 20.6 µM
Cc1ccc(-n2ncc3c(N4CCCC4)ncnc32)c(C)c1 > 20.6 µM
COC(=O)CSc1nnc2n(-c3ccc(OC)cc3)c(=O)c3c4c(sc3n12)CCCCC4 > 20.6 µM
COC(=O)c1ccc(C2/C(=C(\O)c3cccc(OC)c3)C(=O)C(=O)N2CCCN(C)C)cc1 (stereo not given) > 20.6 µM
CC12CCC(C(=O)NCCCN3CCOCC3)(OC1=O)C2(C)C (stereo not given) > 20.6 µM
CCN(CC)CCCN1C(=O)C(=O)/C(=C(/O)c2ccc(OC)cc2)C1c1ccco1 (stereo not given) > 20.6 µM
CC(=O)Nc1ccc(OC(=O)CC2SC(=O)NC2=O)cc1 (stereo not given) > 20.6 µM
CC1=C(c2ccc(Cl)cc2)[N+](=O)C(C)(C)N1[O-] > 20.6 µM
CCCCOC(=O)c1[nH]c(C)c(C(=O)OC)c1C > 20.6 µM
O=C(O)CC(C(=O)N(c1ccccc1)c1ccccc1)N1CCOCC1 (stereo not given) > 20.6 µM
COc1cccc(NC(=O)CSC2=C(C#N)C(c3ccco3)C3=C(CCCC3=O)N2)c1 (stereo not given) > 20.6 µM
O=C(NC1(C(F)(F)F)C(=O)Nc2c1c(=O)[nH]c(=O)n2-c1ccccc1)c1cccnc1 (stereo not given) > 20.6 µM
COC(=O)CSCC(=O)Nc1cc2c(cc1C(C)=O)OCO2 > 20.6 µM
CCOC(=O)Oc1ccc2c(c1)C(C)=CC(C)(C)N2C(=O)OCC > 20.6 µM
N#Cc1c(NCCN)nc(NCc2ccccc2)c2c1CCN(Cc1ccccc1)C2 > 20.6 µM
Cc1cc(=O)oc2ccc(OCC(=O)N3CCc4ccccc43)cc12 > 20.6 µM
N/C(=N\S(=O)(=O)c1ccc(Cl)s1)c1ccccc1 > 20.6 µM
CCOC(=O)Cn1c(SC)nc2sc3c(c2c1=O)CC(C)(C)OC3 > 20.6 µM
O=C(C1=C(O)C(=O)N(c2ncccn2)C1c1cccc(Cl)c1)c1ccco1 (stereo not given) > 20.6 µM
Cc1ccc(N(CC(O)CN2CCCC2)S(=O)(=O)c2ccc(C)cc2)cc1 (stereo not given) > 20.6 µM
CC(C)Cc1[nH]c(=O)c(C#N)c2c1CCCC2 > 20.6 µM
COCCCn1c2nc3ccccc3nc2c2c(=O)n(CC3CCCO3)cnc21 (stereo not given) > 20.6 µM
CCn1cc(/C=N/O)c(C)n1 > 20.6 µM
